ChEMBL document CHEMBL1201862, “PubChem BioAssay data set” (2004)
Entries with a potency or affinity are not part of this list. Only a part of the results of these assays is listed, not drawn at random.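 Briefly, cells in 96-well plates were exposed to five compound concentrations for 48 h, and endpoints were estimated by linear interpolation. GI50: concentration for 50% inhibition of growth.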

System: KM-20L2
Assay: NCI tumour cell line growth inhibition, 48 h

CADMIUM DICHLORIDE, CHEMBL1458880
GI50: 100 µM
